We go through 28 molecules from PubChem BioAssay (NCATS).

Test [1] is described as follows: Primary qHTS for small molecule stabilizers of the endoplasmic reticulum resident proteome: Secreted ER Calcium Modulated Protein (SERCaMP) assay (AID 1508630). Note: % is set by controls: 0 for no effect and ±100 for the full control effect. An outline of the steps: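 GLuc-SERCaMP-expressing SH-SY5Y cells, pretreated 16 h with compound, are challenged with thapsigargin to empty ER calcium stores; after 4 h, coelenterazine is added directly to the medium and luminescence is imaged.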

Test [2] in a line: A High-Content qHTS Against Drug Library for the Identification of Small Molecules that Inhibit DYT1 Early Onset Primary Dystonia-Associated Cell Pathology (AID 1645839; calls by dose curve; note: potency is the fitted concentration of half-maximal effect; for % pathology change, negative = correction: series mostly up to about 46 µM). An outline of the steps:
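Readout: %pathology, the punctate EGFP-TorsinA distribution from imaging, as the primary channel and cell count as the toxicity counterscreen. HEK293 Flp-In cells expressing delE TorsinA were induced with tetracycline and treated with compound for 48 h.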

The target in test [3] is Cytochrome P450 2D6 (Homo sapiens) (UniProt P10635). As to the kind of experiment: Cytochrome P450 family 2 subfamily D member 6 (CYP2D6) small molecule antagonists: luciferase biochemical (cell-free) qHTS assay (AID 1645840; active = well fitted curve in the direction sought with a large enough effect in the repeat runs; an effect the other way counts as inactive or inconclusive; note: nearly all actives have a fitted effect of over 55% in size; note: potency is the fitted concentration of half-maximal effect; for activity change, negative = inhibition: series mostly up to about 57 µM; % is set by controls: 0 for no effect and ±100 for the full control effect). An outline of the steps: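 P450-Glo luminescent screen: recombinant CYP2D6 enzyme–proluciferin substrate mix preincubated with compound 10 min at room temperature, then NADPH regeneration added for 1 h at room temperature. Detection reagent added for 20 min; luciferin light read as relative luminescence units.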

Test [4] has as its target Cytochrome P450 2C9 (Homo sapiens) (UniProt P11712). As to the kind of experiment: Cytochrome P450 family 2 subfamily C member 9 (CYP2C9) small molecule antagonists: luciferase biochemical (cell-free) qHTS assay (AID 1645842; active = well fitted curve in the direction sought with a large enough effect in the repeat runs; an effect the other way counts as inactive or inconclusive; note: nearly all actives have a fitted effect of over 55% in size; note: potency is the fitted concentration of half-maximal effect; for activity change, negative = inhibition: series mostly up to about 57 µM; % is set by controls: 0 for no effect and ±100 for the full control effect). An outline of the steps:
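Luminescence, after 20 min with luciferin detection reagent, reflected CYP2C9 turnover during a 1 h NADPH-driven reaction at 37C. Enzyme-substrate mix contained 0.4% bovine serum albumin and was preincubated with compound 10 min at room temperature.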

Test [5] in a line: Primary qHTS for inhibitors of nuclear receptor binding SET domain protein 2 (NSD2) in an isogenic RCH-ACV NSD2 p.E1099K mutant (9B) (AID 1645876). For activity change, negative = viability loss: % is set by controls: 0 for no effect and ±100 for the full control effect. Note: nearly all actives have a fitted effect of over 70% in size. Note: potency is the fitted concentration of half-maximal effect.

Inconclusive results are not listed. A number with no mark means an inactive call. The source made the active and inactive calls. Unless noted, calls come from the whole dose curve; as a rule, active = well fitted curve in the direction sought with a large enough effect; inconclusive = small, poorly fitted or top-dose-only effect, or another doubt; inactive = no such curve, though single readings can be large; an effect the other way counts as inactive or inconclusive.

Chain of Cytochrome P450 2C9 (Homo sapiens) (P11712 whole entry, looked up): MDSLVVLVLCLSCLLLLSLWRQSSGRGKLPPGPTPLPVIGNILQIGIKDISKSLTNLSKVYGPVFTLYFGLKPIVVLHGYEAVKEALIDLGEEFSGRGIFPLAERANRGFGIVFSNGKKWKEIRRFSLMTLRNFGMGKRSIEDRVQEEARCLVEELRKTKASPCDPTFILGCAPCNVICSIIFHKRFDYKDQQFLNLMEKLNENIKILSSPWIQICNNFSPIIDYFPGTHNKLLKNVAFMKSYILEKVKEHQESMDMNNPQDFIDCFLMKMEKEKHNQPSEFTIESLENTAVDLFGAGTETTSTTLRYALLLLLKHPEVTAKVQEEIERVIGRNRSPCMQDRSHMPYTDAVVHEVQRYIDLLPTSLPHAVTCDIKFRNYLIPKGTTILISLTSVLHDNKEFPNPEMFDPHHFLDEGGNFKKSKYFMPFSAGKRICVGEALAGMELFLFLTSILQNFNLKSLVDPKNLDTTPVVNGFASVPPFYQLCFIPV
Chain of Cytochrome P450 2D6 (Homo sapiens) (P10635 whole entry, looked up): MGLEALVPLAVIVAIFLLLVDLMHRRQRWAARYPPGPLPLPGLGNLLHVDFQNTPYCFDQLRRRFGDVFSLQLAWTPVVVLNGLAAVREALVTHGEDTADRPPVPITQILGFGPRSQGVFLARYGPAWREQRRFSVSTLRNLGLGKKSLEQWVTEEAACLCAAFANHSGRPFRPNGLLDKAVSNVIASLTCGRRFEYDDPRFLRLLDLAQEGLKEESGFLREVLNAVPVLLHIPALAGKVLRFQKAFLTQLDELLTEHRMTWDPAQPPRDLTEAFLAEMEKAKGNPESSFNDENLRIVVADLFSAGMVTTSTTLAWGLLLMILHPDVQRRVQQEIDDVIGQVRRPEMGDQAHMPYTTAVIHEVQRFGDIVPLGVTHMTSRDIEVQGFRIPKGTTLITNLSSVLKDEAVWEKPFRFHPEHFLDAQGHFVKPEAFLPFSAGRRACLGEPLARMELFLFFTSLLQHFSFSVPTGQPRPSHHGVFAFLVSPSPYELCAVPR

Consider `O=C(O)c1cn(C2CC2)c2cc(Cl)c(F)cc2c1=O`, for which the Potency result in test [1], in test [2], in test [3], in test [4] and in test [5] was “inactive” throughout.

As for `Cc1onc(-c2c(Cl)cccc2Cl)c1C(=O)Cl`, the Potency result in test [1], in test [2], in test [3] and in test [5] was “inactive” throughout.

As to `O=C(OCC(COC(=O)c1cccnc1)(COC(=O)c1cccnc1)COC(=O)c1cccnc1)c1cccnc1`, the Potency entry in test [1], in test [2], in test [3] and in test [5] was “inactive” in each case.

In the case of `COc1cc2c(cc1OC)CN(C(=O)[C@H](C)N[C@@H](CCc1ccccc1)C(=O)O)[C@H](C(=O)O)C2`, the Potency entry in test [1], in test [2], in test [3], in test [4] and in test [5] was “inactive” each time.

Turning to `O=C(CO)[C@@H](O)[C@H](O)[C@@H](O)CO`, the Potency result in test [1], in test [2], in test [3], in test [4] and in test [5] was “inactive” each time.

`CCCCCCn1c(=O)c2c(ncn2C)n(C)c1=O`: the Potency result in test [1], in test [2], in test [3], in test [4] and in test [5] was “inactive” in each case.

On to `CC(=O)OCC(=O)[C@@]1(O)CCC2C3CCC4=CC(=O)CC[C@]4(C)C3[C@@H](O)C[C@@]21C` (some centres not stated), for which the Potency entry in test [1], in test [2], in test [3] and in test [5] was “inactive” in each case.

Regarding `O=C1[C@@H]2[C@H]3CC[C@H](C3)[C@@H]2C(=O)N1CCCCN1CCN(c2ncccn2)CC1`, the Potency result in test [1], in test [2], in test [4] and in test [5] was “inactive” throughout. Besides, the Potency in test [3] is 15.5 µM (active).

For the molecule `C=C(C)C(=O)OCC(O)CO` (configuration not stated), the Potency result in test [1], in test [2], in test [3], in test [4] and in test [5] was “inactive” each time.

In the case of `Cc1c(C)c2c(c(C)c1OC(=O)CCC(=O)OCCO)CC[C@@](C)(CCC[C@H](C)CCC[C@H](C)CCCC(C)C)O2`, the Potency result in test [1] was “inactive”. Besides, the Potency in test [2] was 5.62 µM (active); in test [3], 12.3 µM (active); in test [5], 21.1 µM (active).

Regarding `O=C1CC2(CCCC2)CC(=O)N1`, the Potency entry in test [1], in test [2], in test [3], in test [4] and in test [5] was “inactive” throughout.

Regarding `Nc1c(I)cc(I)c(C(=O)N(CCC(=O)O)c2ccccc2)c1I`, the Potency result in test [1], in test [2], in test [3] and in test [5] was “inactive” in each case.

On to `O=C(Oc1ccccc1)c1ccccc1O`, for which the Potency result in test [1], in test [2], in test [3], in test [4] and in test [5] was “inactive” each time.

Take `Cc1ncc([N+](=O)[O-])n1C`: the Potency result in test [1], in test [2], in test [3], in test [4] and in test [5] was “inactive” in each case.

Turning to `CCCc1ncc(C(=O)O)s1`, the Potency result in test [1], in test [2], in test [3], in test [4] and in test [5] was “inactive” each time.

On to `CCN(CC)CCN`, for which the Potency entry in test [1], in test [2], in test [3], in test [4] and in test [5] was “inactive” in each case.

Regarding `O=S(=O)(O)c1ccc2nc(-c3ccccc3)[nH]c2c1`, the Potency result in test [1], in test [2] and in test [5] was “inactive” each time. For the same molecule, in test [3], the Potency was 9.77 µM (active).

For the molecule `CCOC(=O)O[C@]1(C(=O)OCCl)CC[C@H]2[C@@H]3CCC4=CC(=O)C=C[C@]4(C)[C@H]3[C@@H](O)C[C@@]21C`, the Potency result in test [1], in test [2], in test [3], in test [4] and in test [5] was “inactive” each time.

`Cc1ccc(Cl)c(OCC(O)CNC(C)(C)C)c1` (configuration not stated): the Potency entry in test [1], in test [2], in test [4] and in test [5] was “inactive” in each case. Further, the Potency in test [3] was 1.74 µM (active).

As to `CC(C)(C)c1ccc(C(=O)CCCCl)cc1`, the Potency result in test [1], in test [2], in test [3], in test [4] and in test [5] was “inactive” each time.

Regarding `O=C(O)Cc1ccccc1Oc1ccc(Cl)cc1Cl`, the Potency result in test [1], in test [2], in test [3] and in test [5] was “inactive” each time.

In the case of `O=c1[nH]c(=O)n([C@H]2O[C@H](CO)[C@@H](O)[C@@H]2O)cc1/C=C\Br`, the Potency entry in test [1], in test [2], in test [3], in test [4] and in test [5] was “inactive” in each case.

Take `CC1CN(c2cc3c(cc2F)c(=O)c(C(=O)O)cn3-c2ccc(F)cc2F)CCN1` (configuration not stated): the activity change, negative = inhibition in test [1] is -17% [at 3.88 µM]; in test [3], -0.861% [at 4.83 µM]; in test [4] it was 17.6% [at 4.83 µM]. Moreover, the % pathology change, negative = correction in test [2] was -2.29% [at 4.63 µM]. In test [5], the activity change, negative = viability loss is 4.46% [at 4.96 µM].

Turning to `CC(C)C(=O)OCc1cccc(OC(=O)[C@@H]2N3C(=O)[C@@H](NC(=O)Cc4ccccc4)[C@H]3SC2(C)C)c1`, the Potency result in test [1], in test [2], in test [3] and in test [5] was “inactive” in each case. The Potency in test [4] was 24.5 µM (active).

Turning to `CC(=O)O[C@H]1CC[C@@]2(C)C(=CC[C@@H]3[C@@H]2CC[C@]2(C)C(C(C)=O)=CC[C@@H]32)C1`, the Potency entry in test [1], in test [2], in test [3], in test [4] and in test [5] was “inactive” each time.

For `Nc1c2ccccc2nc2ccccc12`, the Potency entry in test [1], in test [2] and in test [4] was “inactive” in each case. For the same molecule, the Potency in test [3] was 17.4 µM (active); in test [5], 3.76 µM (active).

For `C/C=C(/C(=C/C)c1ccc(OC(C)=O)cc1)c1ccc(OC(C)=O)cc1`, the Potency result in test [1] and in test [3] was “inactive” in each case. Also, the Potency is 8.91 µM (active) in test [2], 17.4 µM (active) in test [4] and 5.31 µM (active) in test [5].

Turning to `C[C@@]12CCC[C@H]1[C@@H]1CC[C@H]3C[C@@H](O)CC[C@]3(C)[C@H]1CC2`, the Potency result in test [1], in test [2] and in test [5] was “inactive” throughout. Further, the Potency in test [4] was 22.9 µM (active).
